Compound activity as filed in PubChem BioAssay.
Shown are actives, neighbours in structure and some others; about 13% of the full set was active somewhere.
USP28 block – inhibitors of human USP28 deubiquitinase; inhibition, % at 25 µM; purified USP28, Ub-rhodamine cleavage fluorescence, 30 min; 3% of 47,000 active
USP10 inh – inhibitors of human USP10 deubiquitinase. Ubiquitin carboxyl-terminal hydrolase 10 (Homo sapiens), Q14694. inhibition, % at 20 µM. purified USP10, Ub-rhodamine fluorescence, 60 min. 1.1% of 47,000 active
USP30 inh – inhibitors of human USP30 deubiquitinase; 5.3% of 47,000 active; Ubiquitin carboxyl-terminal hydrolase 30 (Homo sapiens), Q70CQ3; purified USP30, Ub-rhodamine cleavage fluorescence; inhibition, % at 25 µM
USP17 block – inhibitors of human USP17 deubiquitinase | Ubiquitin carboxyl-terminal hydrolase 17-like protein 5 (Homo sapiens), A8MUK1 | purified USP17, Ub-rhodamine cleavage fluorescence, 3 h | inhibition, % at 50 µM | 6.5% of 47,000 active
Target sequence (A8MUK1 whole entry, looked up): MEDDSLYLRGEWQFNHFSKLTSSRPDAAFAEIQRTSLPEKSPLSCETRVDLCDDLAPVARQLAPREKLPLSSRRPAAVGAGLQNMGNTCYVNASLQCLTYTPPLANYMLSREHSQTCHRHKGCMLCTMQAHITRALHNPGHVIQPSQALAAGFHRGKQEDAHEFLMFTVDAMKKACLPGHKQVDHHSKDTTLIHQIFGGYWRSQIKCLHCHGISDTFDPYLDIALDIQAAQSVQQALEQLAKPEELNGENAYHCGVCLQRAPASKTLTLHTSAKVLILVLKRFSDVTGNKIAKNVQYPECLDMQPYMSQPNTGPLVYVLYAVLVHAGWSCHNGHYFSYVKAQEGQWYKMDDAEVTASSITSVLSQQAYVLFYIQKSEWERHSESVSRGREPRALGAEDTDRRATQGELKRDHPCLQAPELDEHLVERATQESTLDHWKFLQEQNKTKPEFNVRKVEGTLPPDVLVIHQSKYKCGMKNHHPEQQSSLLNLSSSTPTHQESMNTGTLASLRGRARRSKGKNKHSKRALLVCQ
USP8 block – inhibitors of human USP8 deubiquitinase; Ubiquitin carboxyl-terminal hydrolase 8 (Homo sapiens), P40818; purified USP8, Ub-rhodamine cleavage fluorescence, 30 min; inhibition, % at 20 µM; 4.2% of 47,000 active; AID 1645853, 2021
* marks the source's active call; other numbers are inactive results; / = not tested or not shown. No stated cut-off is given here; in the data, active means inhibition above about 30%; inactive means the rest.

SMILES	USP28 block	USP10 inh	USP30 inh	USP17 block	USP8 block
COc1ccc2[nH]c(=O)c(CN(C)C(=O)c3ccc([N+](=O)[O-])cc3)cc2c1	3.2	5.1	-3.0	46.2*	25.6
Cc1noc(C)c1S(=O)(=O)N1CCc2[nH]nc(-c3ccccc3)c2C1	-5.3	-1.7	-23.5	-19.7	-64.2
CCOc1ccc(-c2ccc3nnc(SCC(=O)Nc4cccc(C(C)=O)c4)n3n2)cc1	43.4*	1.5	47.8*	61.5*	25.6
Cc1cccc(-n2c(=O)[nH]c3c(C(N)=O)nc(C4CCCCC4)nc32)c1	23.9	6.8	49.1*	27.7	22.9
CC(CCc1ccccc1)NC(=O)C(=O)c1cn(CC(=O)N2CCOCC2)c2ccccc12 (stereo unspecified)	9.4	-1.8	50.1*	44.2*	0.7
Cc1ccc(C2C3=C(CC(c4ccc(Cl)cc4)CC3=O)Nc3ccccc3N2C(=O)c2ccccc2)cc1 (stereo unspecified)	14.8	6.2	35.9*	27.6	-1.0
Cc1c(CN2CCOC(c3cccc(-c4ccc(C(N)=O)cc4)n3)C2)cnn1C (stereo unspecified)	-11.8	0.6	0.0	-3.4	0.0
O=C(COC(=O)c1ccc2ncsc2c1)Nc1ccccc1F	2.4	2.8	-0.1	61.3*	-25.3
COc1ccc(C(=O)N(Cc2ccco2)Cc2ccco2)cc1Cl	2.8	4.3	-2.5	4.3	-4.3
Cc1cc(C(=O)Nc2nc3c(s2)CN(C(=O)c2cc(-c4ccccc4)n[nH]2)CC3)no1	-65.6	-5.4	-176.5	-61.6	-103.4
O=C1CC(c2cc(F)ccc2F)c2cc3c(cc2N1)OCCO3 (stereo unspecified)	14.5	1.6	19.8	9.3	6.0
COc1ccccc1NS(=O)(=O)c1cccc(C(=O)N2CCCCCC2)c1	13.1	12.9	36.1*	4.7	-36.8
O=C(Cc1c(Cl)cccc1Cl)N1CCn2c1nc1ccccc12	0.4	23.0	20.0	10.7	-84.2
Cc1ccc(Cn2nnc3c(=O)[nH]c(C4CCN(S(=O)(=O)c5ccc(S(=O)(=O)NC6CC6)cc5)CC4)nc32)cc1	22.1	24.3	42.6*	18.8	-0.7
O=C(c1cc2cc(Cl)ccc2o1)N1CCC1	/	-0.7	/	7.6	-4.1
Cc1ccc(Cn2ccc3nc(N4CCN(C)CC4)ncc3c2=O)cc1	2.8	-0.1	25.4	13.0	8.1
CC(OC(=O)c1c2c(nc3ccccc13)CCC(C(C)(C)C)C2)C(=O)Nc1cccc([N+](=O)[O-])c1 (stereo unspecified)	1.2	-3.3	0.2	5.5	9.1
Cc1nc(SCc2ccccc2C)c2oc3ccccc3c2n1	/	2.4	/	60.2*	6.1
CC(C)c1cc2c(c(O)c1O)[C@@]13CCCC(C)(C)[C@@H]1C[C@@H]2OC3=O	32.6*	7.3	11.1	73.5*	2.8
CCN(Cc1ccc2c(c1)OCO2)C(=O)CSc1nnc(C(F)(F)F)n1C	-2.9	1.9	11.0	2.1	6.2
O=C(NCc1ccc(F)cc1)c1c(O)c2ccccc2[nH]c1=O	-10.4	8.7	-5.7	1.0	8.1
O=C(CCC(=O)N1CCOc2ccccc21)Nc1cc(F)ccc1F	6.8	-0.4	12.1	0.1	1.8
O=C(c1cccnn1)N1CCC[C@@]2(C[C@@H](Oc3cccc(F)c3)CO2)C1	-3.6	0.7	-14.9	-0.5	-0.8
CCOC(=O)c1cc2c(ccn2-c2ccc(F)cc2)n1CC(=O)Nc1ccc2c(c1)OCCO2	14.3	37.3*	29.5	15.6	53.9*
COc1ccc(Cl)cc1NC(=O)CSc1ncnc2nc[nH]c12	43.4*	46.8*	33.1*	26.0	74.0*
SMILES	USP28 block	USP10 inh	USP30 inh	USP17 block	USP8 block
COc1ccccc1-c1nc(-c2nnn(-c3ccc(F)cc3)c2C)no1	/	-0.6	/	12.4	-2.2
O=C(COC(=O)C1(c2ccc(Cl)cc2)CCCC1)Nc1ccc2c(c1)OCO2	19.5	16.0	47.8*	7.5	36.2*
CSc1cccc(NC(=O)CCc2nc3c(C)nn(-c4ccccc4)c3n(C)c2=O)c1	-0.8	-1.3	-0.7	42.7*	1.4
CCc1nnc(-c2csc(S(=O)(=O)N3CCCCCC3)c2)o1	10.3	9.0	18.6	4.8	1.4
CC1=C(C(=O)OCCc2ccccc2)C(c2ccc3c(c2)OCO3)NC(=O)N1 (stereo unspecified)	33.9*	8.3	38.9*	13.9	5.8
OCCn1c(-c2ccccc2)cn2c(-c3ccccc3)c(-c3ccccc3)nc12	-6.4	5.0	2.0	19.0	58.4*
Cc1nc(-c2ccc(-n3cc(C(=O)Nc4cccc(F)c4)c(C)n3)cc2)no1	6.8	2.8	15.7	51.3*	8.9
C=C1NC(=O)[C@@H](CC)NC(=O)CNC(=O)[C@H](Cc2c[nH]c3cccc(OC)c23)NC(=O)[C@H](Cc2c[nH]c3ccccc23)NC(=O)c2csc(n2)[C@@H](C)NC(=O)CN(C)C1=O	-1.7	-2.0	7.5	31.7*	10.2
O=c1[nH]c(-c2cccnc2)nc2c1CN(Cc1ccnc(N3CCCC3)n1)CC2	-19.5	-8.0	-75.3	-32.1	-0.2
Cc1nc2ccc(NC(=O)/C=C/c3cn(-c4ccccc4)nc3-c3cccnc3)cc2s1	4.8	0.0	10.8	-9.7	38.2*
CC(NC(=O)c1ccc2ccccc2n1)c1ccccc1 (stereo unspecified)	22.5	2.9	44.0*	18.5	14.6
Cc1cccc(NC(=O)N2CCc3nc4ccccc4n3CC2)c1	-4.6	0.3	0.6	-24.4	-2.1
CC(C)NC(=O)c1nc(-c2ccc(-n3cccc3)cc2)no1	-5.2	0.5	-0.1	21.4	-0.9
COc1cccc(NC(=O)c2ccc(F)cc2Cl)c1	54.3*	-1.7	3.2	-0.2	0.5
COc1cc2c(cc1OC)CN(c1ncnc3sccc13)CC2	/	-2.6	/	-61.6	-23.2
O=C(c1cccc(Cl)c1)N1CCCC(c2nnc(-c3ccccc3)o2)C1 (stereo unspecified)	5.0	-4.9	19.3	8.7	11.3
Cc1ccc(Cn2nnc3c(=O)[nH]c(C4CCN(C(=O)C5CCC5)CC4)nc32)cc1	-2.1	7.0	15.6	-0.1	-15.4
O=C(Nc1ccccc1)c1nnc(CCC(=O)N2CCN(c3ccc(F)cc3)CC2)s1	-4.6	0.0	0.0	-6.5	1.2
O=C(Cc1c[nH]c2ccccc12)Nc1nc2ccccc2s1	63.5*	-2.3	-7.6	4.8	7.1
O=C(Cc1n[nH]c(Cc2ccc(F)cc2)n1)Nc1cccc(F)c1	-7.1	0.4	-16.0	/	-10.3
O=C(c1cn(-c2cc(N3CCCCC3)ncn2)cn1)N1CCCCC1	16.1	0.0	20.5	-3.7	-0.7
O=S(=O)(c1ccccc1)c1cnn2c(-c3ccco3)ccnc12	/	-7.4	/	-13.9	-27.4
